For twelve compounds, growth results are on record in PubChem BioAssay (NCI).

SMILES strings stand for the structures. The panel holds about 83,000 compounds, 20% with a hit somewhere; the sample as a whole holds those more often.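 Plates (96-well) were seeded with cells, treated with compound at one concentration, and incubated for 48 hours before percent growth was determined.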 Activity calls are given as the source filed them. Rule for the calls: active = growth percent below 10; inactive = the rest.

The test deals with HL-60(TB) leukemia. As to the kind of experiment: NCI-60 one-dose screen, 48 h (100 = growth as untreated, 0 = no growth, -100 = all killed). As to conditions: 10 µM unless noted.
Consider `Clc1ccc(C2CC(c3cccc(Nc4ccncc4)c3)=NN2c2cc(Cl)cc(Cl)c2)cc1` (configuration not stated), for which the growth was 24.8% (inactive).

Regarding `COC(=O)[C@]12CCC(C)(C)C[C@H]1[C@H]1/C(=N/OCCc3nn[nH]n3)C[C@@H]3[C@@]4(C)CC[C@H](OC(C)=O)C(C)(C)[C@@H]4CC[C@@]3(C)[C@]1(C)CC2`, the growth is 10.4% (inactive).

As to `CCN1C(=O)N(CC)C2Nn3c(s/c(=C4\C(=O)N(C5CCCC5)c5ccccc54)c3=O)=NC21` (configuration not stated), the growth was 29.8% (inactive).

Turning to `Cc1ccnc(NC(c2ccccc2)c2ccc3cccnc3c2O)c1` (configuration not stated), the growth is -2.23% (active).

With `O=C(c1ccc(Nc2nccc(NCCCNc3ccnc4cc(Cl)ccc34)n2)cc1)N1CCCCC1`, the growth was 22.4% (inactive).

Regarding `CCOC(=O)NC1=NCC(C)(C)S1`, the growth was 67.9% (inactive).

Regarding `COc1ccc(C2Nc3c(c(C(C)(C)C)nn3-c3ccccc3)C(=O)CS2)cc1` (configuration not stated), the growth is 129% (inactive).

`COc1ccccc1Nc1cc(O)c2c(=O)cc(-c3ccccc3)oc2c1`: the growth is -6.07% (active).

Turning to `CNC(=O)c1cc(Oc2ccc3c(c2)sc2nc(-c4ccc(Cl)c(C(F)(F)F)c4)cn23)ccn1`, the growth is 35.8% (inactive).

As to `COc1ccc(-c2nc(/C=N/Nc3cc(C)nc4ccc(Br)cc34)c(C)o2)cc1`, the growth is -51.5% (active).

With `CC1(C)[C@@H](O)CC[C@]2(C)[C@H]3CC[C@@H]4[C@H]5[C@H](C(=O)/C=C/c6ccc(C(F)(F)F)cc6)CC[C@]5(CO)CC[C@@]4(C)[C@]3(C)CC[C@@H]12`, the growth is 28.1% (inactive).

For the compound `CCCCn1c(=O)[nH]c(N)c(C(c2ccc(F)cc2)c2c(N)[nH]c(=O)n(CCCC)c2=O)c1=O`, the growth is 78.7% (inactive).
